In all, about 39,000 compounds went through this assay and about 3,300 (8.5%) were called active. The sample holds actives, similar compounds and a random draw of the others, so the mix is not that of the screen.

The test system of this test is HepG2. The test is described as follows: cytotoxicity call (relative viability < 0.9). To be noted: 10 µM.
As to `C[C@H]1CN([C@@H](C)CO)C(=O)c2cc(NS(C)(=O)=O)ccc2O[C@@H]1CN(C)C(=O)Nc1ccc(C(F)(F)F)cc1`, the cytotoxicity call is “inactive”.
`C[C@@H]1CN([C@@H](C)CO)C(=O)Cc2cc(NC(=O)CCN3CCOCC3)ccc2O[C@@H]1CN(C)CC1CC1`: the cytotoxicity call is “inactive”.
As for `COc1ccc(S(=O)(=O)Nc2cccc3c2O[C@@H](CN(C)C(=O)Nc2c(C)noc2C)[C@H](C)CN([C@H](C)CO)C3=O)cc1`, the cytotoxicity call is “inactive”.
The value for `CCO/C(O)=C1/C(=O)CN(C)C1=O` was “inactive”; that for `Cc1ccc(S(=O)(=O)N(C)C[C@H]2Oc3ccc(NC(=O)CCCN(C)C)cc3C(=O)N([C@@H](C)CO)C[C@H]2C)cc1` was “inactive”.
As to `C[C@H]1CN([C@@H](C)CO)C(=O)c2cc(NC(=O)Nc3ccc(C(F)(F)F)cc3)ccc2O[C@@H]1CN(C)Cc1ccc(C(F)(F)F)cc1`, the cytotoxicity call was “active”.
For `C[C@H]1CCCCO[C@H](CN(C)C(=O)C2CCCCC2)[C@@H](C)CN([C@@H](C)CO)C(=O)c2cc(NC(=O)c3ccncc3)ccc2O1`, the cytotoxicity call is “inactive”.
With `C[C@H](CO)N1C[C@H](C)[C@H](CN(C)C(=O)Nc2cccc3ccccc23)Oc2ccc(NC(=O)C3CCCCC3)cc2C1=O`, the cytotoxicity call is “inactive”.
On to `Cc1cc(=O)n(CCO)c(=O)[nH]1`, for which the cytotoxicity call is “inactive”.
The result for `C[C@H](CO)N1C[C@H](C)[C@@H](CN(C)S(=O)(=O)c2cn(C)cn2)Oc2ncc(C#CCN(C)C)cc2C1=O` reads “inactive”; that for `COc1ccc([Si](C)(C)[C@H]2[C@H](CCO)O[C@@]3(C(=O)N(Cc4ccccc4)c4ccc(N5CCCCC5=O)cc43)[C@@H]2C)cc1`, “inactive”; that for `COc1ccc(NC(=O)Nc2ccc3c(c2)C(=O)N([C@H](C)CO)C[C@H](C)[C@@H](CN(C)C(=O)Nc2ccc4c(c2)OCO4)OCCCC[C@H](C)O3)cc1`, “active”.
The result for `C[C@@H]1CN([C@H](C)CO)C(=O)c2cccc(NC(=O)Nc3cccc4ccccc34)c2O[C@@H]1CN(C)S(=O)(=O)c1ccccc1` reads “inactive”.
In the case of `C[C@@H]1CN([C@@H](C)CO)C(=O)c2cc(NC(=O)Nc3ccc(C(F)(F)F)cc3)ccc2O[C@@H]1CN(C)C(=O)Nc1ccccc1`, the cytotoxicity call was “inactive”.
For the compound `C[C@@H]1CN([C@@H](C)CO)C(=O)c2cccc(NS(C)(=O)=O)c2O[C@H]1CN(C)S(=O)(=O)c1cn(C)cn1`, the cytotoxicity call was “inactive”.
For `COc1ccc(NC(=O)Nc2ccc3c(c2)CC(=O)N([C@@H](C)CO)C[C@@H](C)[C@@H](CN(C)C(=O)Nc2ccc(C(F)(F)F)cc2)O3)cc1`, the cytotoxicity call was “inactive”.
As for `CC[C@H](C)C[C@H](C)CCCCCCCCC(=O)N[C@H]1C[C@@H](O)[C@@H](NCCN)NC(=O)[C@@H]2[C@@H](O)CCN2C(=O)[C@H]([C@H](O)CCN)NC(=O)[C@H]([C@H](O)[C@@H](O)c2ccc(O)cc2)NC(=O)[C@@H]2C[C@@H](O)CN2C(=O)[C@H]([C@@H](C)O)NC1=O`, the cytotoxicity call was “inactive”.
Regarding `COc1ccc(S(=O)(=O)Nc2cccc3c2O[C@H](CN(C)S(=O)(=O)c2ccc(C)cc2)[C@H](C)CN([C@H](C)CO)C3=O)cc1`, the cytotoxicity call was “inactive”.
In the case of `COc1ccc(-c2nc(N3CCOCC3)c3sc(CN(C)c4ncc(C(=O)NO)cn4)cc3n2)cn1`, the cytotoxicity call is “active”.
For the compound `C=C1C(CO)C(O)CC1n1cnc2c(=O)[nH]c(N)nc21.O` (stereo not given), the cytotoxicity call was “active”.
`CCCOc1ccnc2c1c(=O)n(C)c(=O)n2C`: the cytotoxicity call was “inactive”.
As for `COc1ccc(S(=O)(=O)Nc2ccc3c(c2)C(=O)N([C@H](C)CO)C[C@@H](C)[C@@H](CN(C)Cc2ccc4c(c2)OCO4)OCCCC[C@@H](C)O3)cc1`, the cytotoxicity call is “inactive”.
Turning to `C[C@@H]1CN([C@H](C)CO)C(=O)c2cc(NC(=O)NC3CCCCC3)ccc2O[C@@H](C)CCCCO[C@@H]1CN(C)Cc1ccc(Cl)c(Cl)c1`, the cytotoxicity call was “inactive”.
Regarding `CNC[C@H]1OCCCC[C@@H](C)Oc2ccc(NS(=O)(=O)c3cn(C)cn3)cc2C(=O)N([C@@H](C)CO)C[C@H]1C`, the cytotoxicity call was “inactive”.
With `C[C@H]1CCCCO[C@H](CN(C)Cc2ccc(Cl)c(Cl)c2)[C@@H](C)CN([C@@H](C)CO)C(=O)c2cc(NC(=O)Nc3ccc(F)cc3)ccc2O1`, the cytotoxicity call was “active”.
With `CC(C)NC(=O)Nc1ccc2c(c1)C(=O)N([C@H](C)CO)C[C@@H](C)[C@@H](CN(C)S(=O)(=O)c1ccc(Cl)cc1)O2`, the cytotoxicity call is “inactive”.
Take `CC1(C)C=C(C(=O)N2CCOCC2)C(C)(C)N1`: the cytotoxicity call is “inactive”.
The result for `C[C@H]1CN([C@@H](C)CO)C(=O)c2cccc(NC(=O)c3nc4ccccc4s3)c2O[C@@H]1CN(C)Cc1ccc(C(=O)Nc2ccccc2N)cc1` reads “inactive”; that for `CCCCCCc1ccc(O)cc1O.Nc1c2ccccc2nc2ccccc12`, “active”; that for `O=C(C1=C[C@H](c2csc3ccccc23)C[C@H](OCc2ccc(CO)cc2)O1)N1CCN(Cc2ccccc2)CC1`, “inactive”.
With `CCCNC(=O)N1C[C@]2(CN(C2)S(=O)(=O)c2cccc(c2)OC)c2c(n(c3cc(ccc23)OC)C)[C@@H]1CO`, the cytotoxicity call is “inactive”.
Turning to `C[C@H]1CN([C@@H](C)CO)C(=O)c2c(c3ccccc3n2C)-c2ccccc2CO[C@@H]1CN(C)Cc1ccc(C(F)(F)F)cc1`, the cytotoxicity call is “inactive”.
The value for `C[C@H](CO)N1C[C@H](C)[C@H](CN(C)Cc2ccc(-c3ccccc3)cc2)Oc2ccc(NC(=O)Nc3ccccc3)cc2CC1=O` was “active”.
Consider `C[C@@H]1CN([C@H](C)CO)C(=O)c2cc(NC(=O)c3ccccc3)ccc2O[C@@H](C)CCCCO[C@H]1CN(C)S(=O)(=O)c1cccs1`, for which the cytotoxicity call was “active”.
Take `C[C@H](CO)N1C[C@H](C)[C@H](CN(C)S(=O)(=O)c2ccc(F)cc2)Oc2ncc(C#CC(C)(C)O)cc2C1=O`: the cytotoxicity call is “inactive”.
As to `C[C@@H]1CN([C@@H](C)CO)C(=O)c2cc(NC(=O)CCC(F)(F)F)ccc2O[C@H]1CN(C)Cc1ccc(Oc2ccccc2)cc1`, the cytotoxicity call is “inactive”.
The result for `C[C@H]1[C@H]([Si](C)(C)F)[C@@H](CCn2cc([C@H](O)c3ccccc3)nn2)O[C@]12C(=O)N(c1ccccc1)c1ccccc12` reads “inactive”.
The value for `CN(C)Cc1cn(CC[C@@H]2CC[C@@H](NC(=O)Cc3cccnc3)[C@@H](CO)O2)nn1` was “inactive”; that for `C[C@H](CO)N1C[C@H](C)[C@@H](CN(C)CC2CC2)OCCCC[C@H](C)Oc2ccc(NC(=O)Nc3ccc(F)cc3)cc2C1=O` was “inactive”.
Consider `C[C@@H]1CN([C@H](C)CO)S(=O)(=O)c2ccc(C#Cc3ccc(F)cc3)cc2O[C@H]1CN(C)S(C)(=O)=O`, for which the cytotoxicity call is “inactive”.
The result for `CC(C)NC(=O)N(C)C[C@H]1Oc2ccc(NC(=O)C3CCCCC3)cc2CC(=O)N([C@H](C)CO)C[C@H]1C` reads “inactive”.
The result for `Cc1noc(C)c1NC(=O)N(C)C[C@H]1Oc2ccc(NS(=O)(=O)c3ccccc3)cc2C(=O)N([C@H](C)CO)C[C@H]1C` reads “inactive”; that for `C[C@@H]1CN([C@H](C)CO)C(=O)c2cc(NS(=O)(=O)c3ccc(F)cc3)ccc2O[C@@H](C)CCCCO[C@@H]1CN(C)S(=O)(=O)c1ccc(Cl)cc1`, “inactive”; that for `COc1ccc2c3c(n(c2c1)C)[C@@H](CO)N(C[C@]13CCN(CC1)C(=O)Nc1cccc(c1)F)S(=O)(=O)C`, “inactive”.
The value for `Cc1noc(C)c1NC(=O)Nc1ccc2c(c1)CC(=O)N([C@@H](C)CO)C[C@@H](C)[C@H](CN(C)C(=O)Nc1cccc3ccccc13)O2` was “active”; that for `O=C(N[C@H](c1ccc(Cl)cc1)c1cnccn1)C1CCN(Cc2ccc(Oc3ccccc3)cc2)CC1` was “active”.
For the compound `COc1ccc(NC(=O)Nc2ccc3c(c2)C(=O)N([C@H](C)CO)C[C@H](C)[C@H](CN(C)Cc2ccccc2)OCCCC[C@@H](C)O3)cc1`, the cytotoxicity call was “inactive”.
Turning to `Cn1c(=O)cc(N2CCC[C@@H](N)C2)n(Cc2cc(F)ccc2C#N)c1=O`, the cytotoxicity call was “inactive”.
Take `CO[C@H]1CN(C)C(=O)c2ccc(NS(=O)(=O)c3cn(C)cn3)cc2OC[C@H](C)N(Cc2cccc(F)c2)C[C@H]1C`: the cytotoxicity call is “inactive”.
Take `CC(C)C(=O)Nc1ccc([N+](=O)[O-])c(C(F)(F)F)c1`: the cytotoxicity call is “active”.
On to `C[C@H](CO)N1C[C@H](C)[C@H](CN(C)Cc2ccc(C(=O)Nc3ccccc3N)cc2)Oc2ccc(NS(=O)(=O)c3cn(C)cn3)cc2C1=O`, for which the cytotoxicity call was “inactive”.
The value for `Cc1cn([C@H]2C[C@H](O)[C@@H](CO)O2)c(=O)[nH]c1=O` was “inactive”; that for `C[C@H](CO)N1C[C@H](C)[C@@H](CN(C)C(=O)Nc2ccnc(N3CCOCC3)c2)OCc2cnnn2CCCC1=O` was “inactive”.
Regarding `O=C(C[C@@H]1C[C@H]2c3cc(NC(=O)NC4CCCC4)ccc3O[C@H]2[C@@H](CO)O1)NCc1ccc(-c2ccccc2)cc1`, the cytotoxicity call was “inactive”.
For the compound `COc1ccccc1C#Cc1cnc2c(c1)C(=O)N([C@@H](C)CO)C[C@@H](C)[C@@H](CN(C)S(=O)(=O)c1cn(C)cn1)O2`, the cytotoxicity call was “inactive”.
The result for `CCNc1nc(SCC(N)=O)nc(N2CCOCC2)n1` reads “inactive”; that for `Cc1ccc(S(=O)(=O)N(C)C[C@H]2Oc3cc(C#Cc4ccncc4)ccc3S(=O)(=O)N([C@H](C)CO)C[C@H]2C)cc1`, “active”.
With `COc1ccc2c3c(n(c2c1)C)[C@@H](CO)N(C[C@]13CCN(CC1)Cc1ccncc1)C(=O)CN1CCOCC1`, the cytotoxicity call is “inactive”.

Source of the values: the antibiotic and cytotoxicity screens of Wong et al. (2023).
